The results in this text go back to PubChem BioAssay (NCATS).

Where “and” joins values, the source holds several entries; their conditions need not be identical. Equal entries are not always repeated. Inconclusive results are not listed. A structure can be active in one record and inactive in another. Calls of active or inactive are those of the source. Unless noted, the call rests on the fitted dose curve; in most records, active means well fitted curve in the direction sought with a large enough effect; inconclusive means small, poorly fitted or top-dose-only effect, or another doubt; inactive means no such curve, though single readings can be large; an effect the other way counts as inactive or inconclusive.

The target in assay [1] is Single-stranded DNA cytosine deaminase (Homo sapiens) (UniProt Q9GZX7). Put plainly: Validation qHTS assay for inhibitors of Activation Induced Cytidine Deaminase (AID): AID signal (AID 1347429). Further: on the % scale 0 is the no-effect control and ±100 the full control effect. The following applies: Recombinant AID, FRET ssDNA deamination with UDG, fluorescence; series mostly up to 115 µM. In a few lines:
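AID and UDG were combined and compounds added at final up to 114 uM, then DJC20/DJC23 FRET substrate was added for 4 hr at room temperature. NaOH was then added for 30 min before fluorescence was read at 540/590 nm.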
On the technique in general: Quantitative high-throughput screening tests each substance at several concentrations.

Assay [2] is described as follows: Primary qHTS for inhibitors of La Crosse Virus (LACV) - induced cell death in SH-SY5Y cells (AID 1508616).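 Further: top concentration of the series differs between compounds; 0% = infected DMSO wells and 100% = uninfected DMSO wells; higher means more rescue of cells from virus-induced death.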 The following applies: SH-SY5Y LACV cytopathicity rescue, ATP luminescence, 6 d; series mostly up to 4.29 µM. In a few lines:
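Luminescent ATP readout (ATPLite 1step, 5 min room temperature) measured rescue from LACV-induced death after 6 days of infection at 0.01 MOI; normalized to infected DMSO wells and uninfected DMSO wells.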

The target of assay [3] is Calcium and integrin-binding protein 1 (Homo sapiens) (UniProt Q99828). Put plainly: Validation qHTS for Identification of Calcium Integrin Binding protein 1 (CIB1) Competitor (AID 1508618). Further: on the % scale 0 is the no-effect control and ±100 the full control effect. The following applies: CIB1-GST / FITC-alphaIIb peptide fluorescence polarization; series mostly up to 114 µM. A digest of the protocol:
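In this qHTS validation, the LOPAC set (up to 114 uM) was tested for blocking CIB1 binding to a fluorescein-tagged alphaIIb peptide, with FP detection at 480/540 nm.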

Assay [4] shares this target. Put plainly: Primary qHTS for Identification of Calcium Integrin Binding Protein 1 (CIB1) Competitor (AID 1508620).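 Further: GST tagged CIB1 binding a fluorescein labelled alphaIIb integrin peptide tracer; top concentration of the series differs between compounds; on the % scale 0 is the no-effect control and ±100 the full control effect.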 The settings on record: CIB1-GST / FITC-alphaIIb peptide fluorescence polarization; series mostly up to 57.7 µM. In a few lines: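 CIB1-GST (1 uM final) and compound incubated 15 min at room temperature before adding FITC-alphaIIb peptide tracer (100 nM final). Competition for binding read by fluorescence polarization (ex 480, em 540) after another 15 min at room temperature.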

Assay [5] is described as follows: Primary qHTS for small molecule stabilizers of the endoplasmic reticulum resident proteome: Secreted ER Calcium Modulated Protein (SERCaMP) assay (AID 1508630). Further: potency means the concentration at half of the fitted maximal effect. The following applies: SH-SY5Y GLuc-SERCaMP (Gaussia luciferase released on ER calcium loss) secretion, thapsigargin, luminescence; series mostly up to 38.4 µM. A digest of the protocol: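 GLuc-SERCaMP-expressing SH-SY5Y cells, pretreated 16 h with compound, are challenged with thapsigargin to empty ER calcium stores; after 4 h, coelenterazine is added directly to the medium and luminescence is imaged.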

Assay [6] is described as follows: A High-Content qHTS Against Drug Library for the Identification of Small Molecules that Inhibit DYT1 Early Onset Primary Dystonia-Associated Cell Pathology (AID 1645839; calls by dose curve; further: potency means the concentration at half of the fitted maximal effect). The following applies: HEK293 Flp-In EGFP-delE TorsinA, punctate imaging, 48 h; series mostly up to 46.1 µM. In a few lines: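 In this high-content image screen, delE TorsinA mislocalization in inducible Flp-In 293 cells is scored as %pathology, with cell count serving as the counterscreen. Compound exposure lasts 48 h under tetracycline induction in reduced-serum medium.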

Assay [7] addresses Calcium and integrin-binding protein 1 (Homo sapiens) (UniProt Q99828). In words: Confirmatory qHTS for Identification of Calcium Integrin Binding Protein 1 (CIB1) Competitor (AID 1508617). Further: on the % scale 0 is the no-effect control and ±100 the full control effect; nearly all actives have a fitted effect of over 65% in size. The following applies: CIB1 binding competition assay, biochemical qHTS; series mostly up to 114 µM. A digest of the protocol: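 Binding competition between test compounds and fluorescent alphaIIb peptide for 1 uM CIB1-GST is monitored by FP at 480/540 nm. Final compound range is up to 114 uM; unlabeled peptide serves as reference competitor.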

Assay [8] in a line: Counterscreen qHTS for small molecule stabilizers of the endoplasmic reticulum resident proteome: GLuc-NoTag assay (AID 1508627). Further: potency means the concentration at half of the fitted maximal effect. The following applies: Gaussia luciferase NoTag secretion counterscreen, luminescence, thapsigargin 100 nM for final 4 h; series mostly up to 76.4 µM. In a few lines: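 Luminescence of Gaussia luciferase secreted into the medium (coelenterazine, 0.07x final, unlysed cells) was the read-out. Human SH-SY5Y neuroblastoma cells constitutively secreting untagged GLuc received compound for 19 h, then 100 nM thapsigargin for 4 h.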

The nature of assay [9]: Confirmatory qHTS for small molecule stabilizers of the endoplasmic reticulum resident proteome: Secreted ER Calcium Modulated Protein (SERCaMP) assay (AID 1508628). Further: potency means the concentration at half of the fitted maximal effect; nearly all actives have a fitted effect of over 40% in size. The settings on record: SERCaMP secreted luciferase ER calcium/proteostasis reporter; series mostly up to 76.3 µM. In a few lines: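 We seeded SH-SY5Y-GLuc-SERCaMP cells, added compounds (three concentrations in the primary run, eleven up to 76.6 uM in confirmation), incubated 16 h, depleted ER calcium with thapsigargin, and read luciferase 4 h later.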

A short description of assay [10]: Cell Viability qHTS for small molecule stabilizers of the endoplasmic reticulum resident proteome (AID 1508629).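 Further: human SH-SY5Y neuroblastoma cells carrying the GLuc-SERCaMP reporter; compound exposure about 46 h in total before the viability read; on the % scale 0 is the no-effect control and ±100 the full control effect.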 The settings on record: cell viability counter-screen, 100 nM thapsigargin for final 4 h.

Sequence of Single-stranded DNA cytosine deaminase (Homo sapiens) (Q9GZX7 whole entry, looked up): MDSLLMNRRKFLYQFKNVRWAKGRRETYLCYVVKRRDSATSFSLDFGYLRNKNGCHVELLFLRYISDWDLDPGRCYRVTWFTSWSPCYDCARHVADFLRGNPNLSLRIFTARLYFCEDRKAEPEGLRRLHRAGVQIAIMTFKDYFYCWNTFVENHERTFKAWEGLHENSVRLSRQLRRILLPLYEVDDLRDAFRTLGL
Sequence of Calcium and integrin-binding protein 1 (Homo sapiens) (Q99828 whole entry, looked up): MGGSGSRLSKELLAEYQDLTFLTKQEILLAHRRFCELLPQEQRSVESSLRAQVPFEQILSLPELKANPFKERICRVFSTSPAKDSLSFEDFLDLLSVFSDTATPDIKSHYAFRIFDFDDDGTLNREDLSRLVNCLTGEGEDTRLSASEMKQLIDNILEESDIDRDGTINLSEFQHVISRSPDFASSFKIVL

As to `Cc1oncc1C(=O)Nc1ccc(C(F)(F)F)cc1`, the Potency result in assay [1], in [3], in assay [5] and in assay [6] was “inactive” in each case. Further, the call in [2] and in [4] was inactive.
On to `CCCCNc1cc(C(=O)O)cc(S(N)(=O)=O)c1Oc1ccccc1`, for which the Potency entry in [1], in [3], in assay [5] and in [6] was “inactive” each time. Also, the compound was called inactive in assay [2] and in assay [4].
Take `NC[C@H](O)c1ccc(O)c(O)c1`: the Potency entry in assay [1], in [7], in assay [3], in assay [5] and in assay [6] was “inactive” in each case. The compound was called inactive in [2] and in [4].
In the case of `NCCCC(N)(C(=O)O)C(F)F` (stereo not drawn), the Potency result in assay [1], in assay [3], in assay [5] and in assay [6] was “inactive” in each case. In addition, the result in assay [2] and in assay [4] was inactive.
On to `CCCC(CCC)C(=O)O`, for which the Potency result in assay [1], in [3], in [5] and in [6] was “inactive” each time. Further, the compound was called inactive in [2] and in [4].
As for `C1COC(NC(C2CC2)C2CC2)=N1`, the Potency result in assay [1], in assay [3], in assay [5] and in assay [6] was “inactive” in each case. Moreover, the compound was called inactive in [2] and in [4].
For the compound `Nc1ccc(S(=O)(=O)Nc2ccnn2-c2ccccc2)cc1`, the Potency result in assay [1], in assay [3], in [5] and in [6] was “inactive” in each case. In addition, the result in assay [2] and in assay [4] was inactive.
As to `Cc1cccc(-c2[nH]c(C(C)(C)C)nc2-c2ccc3nccnc3c2)n1`, the Potency entry in [1], in assay [3] and in assay [5] was “inactive” throughout. Also, the result in assay [2] and in [4] was inactive.
For the compound `Cc1ccccc1C(OCCN(C)C)c1ccccc1` (stereo not drawn), the Potency result in assay [1], in assay [3], in assay [8], in assay [5] and in [6] was “inactive” in each case. Besides, the outcome in assay [2] and in [4] was inactive.
For `NNCCc1ccccc1`, the Potency result in [1], in [3], in assay [5] and in [6] was “inactive” each time. The call in [2] and in [4] was inactive.
`CCOC(=O)C1=C[C@]2(CC)CCCN3CCc4c(n1c1ccccc41)[C@@H]32`: the Potency result in assay [1], in assay [3], in assay [5] and in assay [6] was “inactive” in each case. In addition, the call in assay [2] and in assay [4] was inactive.
On to `c1ccc([C@H]2CN3CCSC3=N2)cc1`, for which the Potency result in assay [1], in [3], in [5] and in assay [6] was “inactive” throughout. In addition, the outcome in [2] and in assay [4] was inactive.
Take `O=c1[nH]cnc2[nH]ncc12`: the Potency entry in assay [1], in [3], in assay [5] and in assay [6] was “inactive” each time. Besides, the result in [2] and in assay [4] was inactive.
As for `N[C@@H]1CONC1=O`, the Potency result in assay [1], in assay [3], in assay [5] and in [6] was “inactive” throughout. The compound was called inactive in assay [2] and in [4].
In the case of `CC(C)C[C@H](NC(=O)[C@@H](O)[C@H](N)Cc1ccccc1)C(=O)O`, the Potency entry in [1], in assay [3] and in assay [5] was “inactive” in each case. The compound was classed as inactive in [2] and in assay [4].
Take `OC(CCN1CCCCC1)(c1ccccc1)C1CC2C=CC1C2` (stereo not drawn): the Potency result in [1], in assay [3], in [8] and in assay [6] was “inactive” throughout. Further, the compound was classed as inactive in assay [2] and in [4]. The Potency is 15.8 µM (active) and 22.4 µM (active) in assay [9]; 10 µM (active) in [5]. Moreover, in assay [10], the max response was 24.4% (inactive).
Take `NCCc1ccc(O)c(O)c1`: the Potency result in assay [1], in assay [3], in [5] and in assay [6] was “inactive” each time. The result in assay [2] and in assay [4] was inactive.
For `O=C1CCc2cc(OCCCCc3nnnn3C3CCCCC3)ccc2N1`, the Potency result in assay [1], in assay [3], in [5] and in [6] was “inactive” in each case. Moreover, the compound was called inactive in assay [2] and in [4].
With `Cc1[nH]c(=O)c(C#N)cc1-c1ccc2nccn2c1`, the Potency entry in [1], in [3], in assay [8], in assay [5] and in assay [6] was “inactive” throughout. Also, the outcome in [2] and in assay [4] was inactive. Also, the max response in assay [10] is 9.8% (inactive).
Turning to `O=NN(CCCl)C(=O)NCCCl`, the Potency entry in assay [1], in assay [3] and in assay [5] was “inactive” throughout. Moreover, the compound was called inactive in assay [2] and in [4].
On to `CCOC(=O)N1CCC(=C2c3ccc(Cl)cc3CCc3cccnc32)CC1`, for which the Potency result in assay [1], in assay [3] and in assay [5] was “inactive” in each case. Besides, the call in [2] and in assay [4] was inactive. Also, in [8], the Potency is 35.5 µM (active).
As for `O=c1n(CCCN2CCN(c3cccc(Cl)c3)CC2)nc2ccccn12`, the Potency entry in assay [1], in assay [3], in assay [5] and in [6] was “inactive” in each case. Moreover, the result in assay [2] and in assay [4] was inactive.
As for `NS(=O)(=O)c1cc2c(cc1Cl)NC=NS2(=O)=O`, the Potency result in [1], in assay [3] and in assay [5] was “inactive” in each case. For the same compound, the compound was classed as inactive in assay [2] and in assay [4].
As to `Clc1cccc(Cl)c1NC1=NCCN1`, the Potency entry in assay [1], in [3], in assay [5] and in [6] was “inactive” throughout. In addition, the outcome in assay [2] and in assay [4] was inactive.
In the case of `Cc1[nH]c(=O)c(C#N)cc1-c1ccncc1`, the Potency entry in assay [1], in assay [3], in assay [5] and in assay [6] was “inactive” throughout. Also, the result in [2] and in [4] was inactive.
For `NC(N)=NC(=O)c1nc(Cl)c(N)nc1N`, the Potency result in [1], in assay [3], in [5] and in assay [6] was “inactive” throughout. Moreover, the compound was classed as inactive in assay [2] and in assay [4].
For the compound `CC(C[N+](C)(C)C)OC(N)=O` (stereo not drawn), the Potency result in assay [1], in [3], in [5] and in assay [6] was “inactive” each time. The compound was classed as inactive in assay [2] and in [4].
For `Cn1cnc([N+](=O)[O-])c1Sc1ncnc2nc[nH]c12`, the Potency entry in [1], in assay [3] and in assay [5] was “inactive” each time. Besides, the result in [2] and in assay [4] was inactive. Also, in assay [6], the Potency is 35.5 µM (active) and inactive.
With `CC(=O)Oc1ccccc1C(=O)O`, the Potency result in assay [1], in assay [3], in [5] and in [6] was “inactive” each time. Moreover, the result in assay [2] and in assay [4] was inactive.
Consider `CCC(C)N(C)C(=O)c1cc2ccccc2c(-c2ccccc2Cl)n1` (stereo not drawn), for which the Potency entry in assay [1], in assay [3] and in [5] was “inactive” each time. For the same compound, the call in assay [2] and in assay [4] was inactive.
On to `Nc1nc2ccc(OC(F)(F)F)cc2s1`, for which the Potency result in assay [1], in [3], in [5] and in assay [6] was “inactive” throughout. Moreover, the compound was called inactive in [2] and in assay [4].
